Rab9 prom act = activators of Rab9 promoter | Huh7 Rab9 promoter-luciferase reporter, luminescence, 24 h | hit rate 2.8% among 320,000 | Potency, µM (doses to about 9.22 µM), for the others: at the top dose activation, negative = inhibition, most hits filed as activators | AID 485297; also: % of control where 0% means no effect; nearly all actives have a fitted effect of over 60% in size
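Steps: seed 1500 Huh7 Rab9-luc cells per well, rest 2 h at 37 °C; add compound in DMSO; incubate 24 h; add luciferase reagent, 10 min ambient; read luminescence.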
NPC1 promoter act = NPC1 promoter activation; Huh7 NPC1 promoter luciferase reporter, 24 h; Potency, µM (titrated, usually from 9.22 µM), inactives show at the top dose activation, hits mostly activators; hit rate 2.4% among 320,000; also: % of control where 0% means no effect; nearly all actives have a fitted effect of over 60% in size
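In 1536-well qHTS, Huh7 cells harboring an NPC1 promoter–luciferase construct received compound for 24 h; activation was quantified by luminescence following luciferase reagent addition.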
SMN2 splice up = increases expression of the SMN2 splice variant. HEK293 SMN2-luciferase splicing reporter, luminescence, 30-36 h. Potency, µM (titrated, usually from 46.1 µM), for the others: at the highest dose activity change, positive = activation, most hits filed as activators. hit rate 2.8% among 210,000. AID 1458; also: % of control where 0% means no effect; nearly all actives have a fitted effect of over 55% in size
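HEK293 cells carry an SMN2 […]–luciferase reporter in which exon 7 inclusion puts luciferase in frame. Cells were plated 10-12 h before compound addition, then incubated 30-36 h at 37C. ONE-Glo luminescence was read; sodium butyrate at 4.5 mM final served as control.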
uPA surface inh = inhibitors of cell surface uPA generation. Potency, µM (titrated, usually from 38.3 µM), inactives show at the top dose activity change, negative = inhibition, most hits filed as inhibitors. AID 540303. cell surface uPA generation assay, qHTS. hit rate 0.31% among 330,000; active = well fitted inhibition curve with a large enough effect; inconclusive = small, poorly fitted or top-dose-only effect; inactive = no such curve, though single readings can be large or run the other way; tested in mouse RAW 264.7 cells; also: % is scaled to controls: 0 for no effect and ±100 for the full control effect; nearly all actives have a fitted effect of over 55% in size
ELG1 genotoxic = genotoxicity induction in ELG1-luciferase HEK293T cells; Potency, µM (doses to about 46 µM), inactives show at the highest dose activity change, positive = activation, actives largely listed as activators; HEK293T ELG1-luciferase reporter, luminescence, 16 h; hit rate 1.3% among 330,000; also: % of control where 0% means no effect; nearly all actives have a fitted effect of over 60% in size
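16 hr compound incubation (37 °C, 5% CO2) of HEK293T cells carrying luciferase-tagged ELG1; luciferase then measured by ONE-Glo luminescence after 30 min at RT.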
FLuc counter = counter-screen for miR-21 project: firefly luciferase inhibitors or activators | purified FLuc, Km substrates, luminescence inhibition | Potency, µM (highest dose often 57.5 µM), for the others: at the highest dose activity change, negative = inhibition, most hits filed as inhibitors | hit rate 6.9% among 360,000;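 also: plate controls were vehicle for no effect and reference inhibitor for full effect; nearly all actives have a fitted effect of over 55% in size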
Target sequence (P08659 whole entry, looked up): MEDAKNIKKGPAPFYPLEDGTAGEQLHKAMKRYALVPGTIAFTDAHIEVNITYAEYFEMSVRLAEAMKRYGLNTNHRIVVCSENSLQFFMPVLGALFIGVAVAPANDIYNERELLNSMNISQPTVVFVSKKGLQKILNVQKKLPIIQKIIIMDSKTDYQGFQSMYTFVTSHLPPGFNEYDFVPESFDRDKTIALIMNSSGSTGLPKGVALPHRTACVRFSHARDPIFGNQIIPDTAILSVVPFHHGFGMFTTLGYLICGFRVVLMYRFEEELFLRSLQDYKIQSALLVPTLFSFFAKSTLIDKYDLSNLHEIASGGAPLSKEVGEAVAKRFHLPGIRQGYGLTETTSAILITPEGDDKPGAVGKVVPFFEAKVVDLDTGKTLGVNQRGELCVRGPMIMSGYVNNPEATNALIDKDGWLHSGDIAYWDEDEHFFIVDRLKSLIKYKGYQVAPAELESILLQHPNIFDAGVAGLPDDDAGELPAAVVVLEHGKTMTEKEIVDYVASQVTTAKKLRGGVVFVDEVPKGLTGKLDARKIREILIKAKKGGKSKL
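Purified P. pyralis luciferase (10nM final) with 10uM D-luciferin and 10uM ATP (Km levels) in 50mM Tris acetate pH 7.5, 10mM Mg acetate, 0.01% Tween-20, 0.05% BSA; qHTS 6-point titration, ~60 µM downward; luminescence read.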
Active calls of the source: *; [ ] = another dose, or the depositor's remark. Hits are enriched below; roughly 7.3% of the tested compounds scored in any of these assays. Unless noted, calls follow the shape of the dose curve; as a rule, active = well fitted curve in the direction sought with a large enough effect; inconclusive = small, poorly fitted or top-dose-only effect, or another doubt; inactive = no such curve, though single readings can be large; an effect the other way counts as inactive or inconclusive. Potency is read from the fitted curve at half-maximal effect.

Results for Cc1ccc(-c2ccc(SCC(=O)Nc3nonc3C)nn2)cc1 ?
Rab9 prom act: inconclusive; NPC1 promoter act: inconclusive; SMN2 splice up: 6%; ELG1 genotoxic: inconclusive; FLuc counter: 12µM*

What do the screens show for `c1ccc(CCNc2nc3ccccc3s2)cc1`?
Rab9 prom act: inconclusive; NPC1 promoter act: inconclusive; SMN2 splice up: -12%; ELG1 genotoxic: inconclusive; FLuc counter: 19µM*

How did O=C1N=C(N2CCCC2)S/C1=C\c1ccccc1 do in these assays?
Rab9 prom act: 3%; NPC1 promoter act: -3%; SMN2 splice up: -4%; uPA surface inh: -5%; ELG1 genotoxic: 11%; FLuc counter: -18%

Results for CC1C/C(=C/c2ccccn2)C(=O)/C(=C/c2ccccn2)C1 (configuration not stated) ?
Rab9 prom act: -43%; NPC1 promoter act: -42%; SMN2 splice up: -76%; uPA surface inh: -4%; ELG1 genotoxic: -17%; FLuc counter: -11%

How did COc1ccc(-c2cc(C(=O)OC3CCOC3=O)c3ccccc3n2)cc1OC (configuration not stated) do in these assays?
Rab9 prom act: -2%; NPC1 promoter act: 9%; SMN2 splice up: -4%; uPA surface inh: -1%; ELG1 genotoxic: 4%; FLuc counter: 13µM*

How did Cc1ccc(S(=O)(=O)NCCc2nnc3ccc(SCC(=O)Nc4c(C)cc(C)cc4C)nn23)cc1 do in these assays?
FLuc counter: 2%

How did Cc1coc2cc3oc(=O)c(CC(=O)NCCc4ccccc4)c(C)c3cc12 do in these assays?
SMN2 splice up: 3%; FLuc counter: 3%

What do the screens show for `NC(=O)c1ccccc1N/C=C/C(=O)c1ccc(Cl)cc1Cl`?
Rab9 prom act: 0.5µM*; NPC1 promoter act: 0.79µM*; SMN2 splice up: 1µM*; uPA surface inh: -8%; ELG1 genotoxic: inconclusive; FLuc counter: 0.19µM*

What do the screens show for `Cc1cc(C(=O)NCCC2=CCCCC2)no1`?
Rab9 prom act: 15%; NPC1 promoter act: 24%; SMN2 splice up: 8%; uPA surface inh: -2%; ELG1 genotoxic: -2%; FLuc counter: -6%

Results for CSc1nc2sc3c(c2c(=O)n1C)CCC3 ?
Rab9 prom act: -2%; NPC1 promoter act: 0%; uPA surface inh: -4%; ELG1 genotoxic: 3%; FLuc counter: -6%

What do the screens show for `CCc1ccc(NC(=O)c2cnc3scc(C)n3c2=O)cc1`?
Rab9 prom act: 4.5µM*; NPC1 promoter act: inconclusive; SMN2 splice up: 8.9µM*; uPA surface inh: -8%; ELG1 genotoxic: 18µM*; FLuc counter: inconclusive

Results for Fc1ccccc1N=C1NN=C(c2ccccc2)CS1 ?
Rab9 prom act: inconclusive; NPC1 promoter act: 2.5µM*; SMN2 splice up: 13µM*; uPA surface inh: -6%; ELG1 genotoxic: inconclusive; FLuc counter: 13µM*

How did COc1ccc(-n2cnnc2SCC(=O)c2cc(C)n(Cc3cccs3)c2C)cc1 do in these assays?
Rab9 prom act: -1%; NPC1 promoter act: 1%; SMN2 splice up: 6%; uPA surface inh: 8%; ELG1 genotoxic: -4%; FLuc counter: inconclusive

Results for O=C(COC(=O)COc1ccccc1[N+](=O)[O-])NCc1ccc2c(c1)OCO2 ?
uPA surface inh: -1%; ELG1 genotoxic: -1%

What do the screens show for `OC1CCN(c2c3c(nc4cc(-c5ccc(Cl)cc5)nn24)CCC3)CC1`?
Rab9 prom act: 1%; NPC1 promoter act: -2%; SMN2 splice up: -12%; uPA surface inh: 4%; ELG1 genotoxic: -1%; FLuc counter: inconclusive

Results for COc1ccc(NC(=O)c2oc3ccccc3c2NC(=O)C2CC2)cc1OC ?
Rab9 prom act: 6%; NPC1 promoter act: -1%; uPA surface inh: -2%; ELG1 genotoxic: -7%; FLuc counter: 17µM*

What do the screens show for `CCc1cc(=O)oc2c(C)c3c(cc12)CN(CCc1ccccc1)CO3`?
SMN2 splice up: -1%; FLuc counter: -1%

How did O=C(COc1ccc(Br)cc1)NCc1cn2ccccc2n1 do in these assays?
Rab9 prom act: 2%; NPC1 promoter act: -4%; uPA surface inh: -4%; ELG1 genotoxic: -1%; FLuc counter: -1%

How did Cc1ccc(CCNC(=O)C2CCN(S(=O)(=O)c3ccc4c(ccn4C)c3)CC2)cc1 do in these assays?
FLuc counter: 5%

Results for Cc1ccccc1NC(=O)Cn1nnc(-c2ccc(N3CCOCC3)cc2)n1 ?
Rab9 prom act: 25%; NPC1 promoter act: -3%; SMN2 splice up: 23%; uPA surface inh: 3%; ELG1 genotoxic: 19%; FLuc counter: inconclusive

What do the screens show for `CCc1ccc(Nc2oc(C)cc(=O)c2C(C)=O)cc1`?
Rab9 prom act: 16%; NPC1 promoter act: 23%; SMN2 splice up: -10%; uPA surface inh: 0%; ELG1 genotoxic: 15%; FLuc counter: 19µM*

How did COC(=O)c1cccc(NC(=O)c2ccc(OC)c(Cl)c2)c1 do in these assays?
Rab9 prom act: inconclusive; NPC1 promoter act: inconclusive; SMN2 splice up: inconclusive; uPA surface inh: -9%; ELG1 genotoxic: 6%; FLuc counter: 11µM*

How did O=C(Nc1nc(-c2ccccc2)cs1)c1ccccc1F do in these assays?
Rab9 prom act: 3.5µM*; NPC1 promoter act: inconclusive; uPA surface inh: 11%; ELG1 genotoxic: inconclusive; FLuc counter: 17µM*

How did CC(C)c1ccc2nc(NC(=O)C3CC3)sc2c1 do in these assays?
Rab9 prom act: 1.6µM*; NPC1 promoter act: 1.6µM*; uPA surface inh: inconclusive; ELG1 genotoxic: inconclusive; FLuc counter: 7.6µM*

Results for CCN(CC)C(=O)COc1ccc(/C(C)=N/NC(=O)c2ccccc2O)cc1 ?
Rab9 prom act: inconclusive; NPC1 promoter act: 13%; SMN2 splice up: -16%; uPA surface inh: -8%; ELG1 genotoxic: 18%; FLuc counter: 6.7µM*

What do the screens show for `N#Cc1ccccc1NC(=O)COC(=O)c1cccs1`?
uPA surface inh: -1%; ELG1 genotoxic: 1%

Results for Cn1c(=O)c2c(SCc3ccccn3)nc(C3CC3)nc2n(C)c1=O ?
Rab9 prom act: 13%; NPC1 promoter act: 0%; SMN2 splice up: 29%; uPA surface inh: 1%; ELG1 genotoxic: 16µM*; FLuc counter: -1%

Results for Cc1cccc(NC(=S)NNC(=O)c2csc3c2CCC(C)C3)c1 (configuration not stated) ?
Rab9 prom act: inconclusive; NPC1 promoter act: 16%; SMN2 splice up: 19%; ELG1 genotoxic: 25%; FLuc counter: 12µM*

How did COc1ccccc1C(=O)n1nc(-c2ccccc2)nc1NCc1ccco1 do in these assays?
Rab9 prom act: 2%; NPC1 promoter act: 17%; SMN2 splice up: 13µM*; uPA surface inh: -2%; ELG1 genotoxic: 13%; FLuc counter: 2%

Results for NC1=NC(=O)/C(=C\c2ccco2)S1 ?
Rab9 prom act: 0%; NPC1 promoter act: -3%; uPA surface inh: 3%; ELG1 genotoxic: 2%; FLuc counter: 17µM*
